Data published in the supplement of paper PMC10849652.
About 7,900 targets were measured; listed, in parts, are those with a hit and a random draw of the rest. About 0.6% of all pairs of compound and target were hits. Values without a mark were called inactive.

What was measured:
Assay in all cases: log2 fold change, soluble protein after heating vs DMSO (PISA); higher = thermal stabilisation; K562 cells, 10 uM, 30 min; active = over 0.2 and 3.5 SD of the protein, either way, in both replicates (recomputed)
erlotinib = compound: C#Cc1cccc(Nc2ncnc3cc(OCCOC)c(OCCOC)cc23)c1 [erlotinib]
In short: (§1)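 Soluble protein was defined as the supernatant after 21,000xg for 90 min. It came from K562 cells at 2×10^6 cells/mL given 10 μM compound for 30 min, heated in aliquots for 3 min across 48°C-58°C, pooled, and extracted in PBS with 0.5% NP-40 at 4°C, and was quantified by TMTpro 16plex LC-MS/MS with equalised channel sums. Thermal stability against control samples, from duplicates, is reported as log2 fold change.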

[1] = compound: C/C(=N\NC(=O)C1=CC(=CC=C1)S(=O)(=O)N2CCOCC2)/C3=C(C=CC(=C3)Cl)O
In short: as §1

[2] = compound: C1=CC(=C(C=C1Cl)C2=NC3=NC=CN=C3C(=N2)NC4=CC=NC=C4)F
In short: as §1

[3] = compound: C1=CC(=CC=C1C2=NC3=C(N2)C=C(C=C3)C(=O)N)OC4=CC=C(C=C4)Cl
In short: as §1

[4] = compound: C1=CC2=C(C=CC(=C2)/C=C\3/C(=O)NC(=NCC4=CC=CS4)S3)N=C1
In short: as §1

[5] = compound: C1=CC2=NC=CN=C2C=C1/C=C/3\C(=O)NC(=O)S3
In short: as §1

[6] = compound: C1=CC=C(C=C1)C2=NC(=C(N2)C3=CC=NC=C3)C4=CC(=C(C=C4)Cl)O
In short: as §1

[7] = compound: C1=CC=C2C(=C1)C3=NNC4=CC=CC(=C43)C2=O
In short: as §1

[8] = compound: C1CCN(C1)C(=O)NC2=CC=CC(=C2)NC3=NC=C(C(=N3)NCCC4=CN=CN4)Br
In short: as §1

[9] = compound: C1CN(CCC1(CC2=CC=C(C=C2)Cl)N)C3=NC=NC4=C3C=CN4
In short: as §1

Sequence of UniProt O15530 (O15530 whole entry, looked up): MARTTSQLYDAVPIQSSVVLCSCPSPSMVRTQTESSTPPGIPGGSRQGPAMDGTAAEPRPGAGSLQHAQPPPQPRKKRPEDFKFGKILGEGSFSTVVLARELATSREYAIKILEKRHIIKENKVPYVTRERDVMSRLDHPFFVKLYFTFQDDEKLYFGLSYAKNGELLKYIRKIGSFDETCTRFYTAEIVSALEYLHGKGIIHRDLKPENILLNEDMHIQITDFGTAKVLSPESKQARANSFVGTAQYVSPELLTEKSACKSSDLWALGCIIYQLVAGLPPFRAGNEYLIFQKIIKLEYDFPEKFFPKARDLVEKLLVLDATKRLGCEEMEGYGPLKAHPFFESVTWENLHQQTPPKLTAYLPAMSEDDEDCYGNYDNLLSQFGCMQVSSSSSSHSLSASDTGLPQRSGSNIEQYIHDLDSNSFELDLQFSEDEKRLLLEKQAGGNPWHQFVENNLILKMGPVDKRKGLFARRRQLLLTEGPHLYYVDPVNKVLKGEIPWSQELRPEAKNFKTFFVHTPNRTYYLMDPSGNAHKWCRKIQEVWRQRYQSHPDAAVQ
Sequence of UniProt Q8IV08 (Q8IV08 whole entry, looked up): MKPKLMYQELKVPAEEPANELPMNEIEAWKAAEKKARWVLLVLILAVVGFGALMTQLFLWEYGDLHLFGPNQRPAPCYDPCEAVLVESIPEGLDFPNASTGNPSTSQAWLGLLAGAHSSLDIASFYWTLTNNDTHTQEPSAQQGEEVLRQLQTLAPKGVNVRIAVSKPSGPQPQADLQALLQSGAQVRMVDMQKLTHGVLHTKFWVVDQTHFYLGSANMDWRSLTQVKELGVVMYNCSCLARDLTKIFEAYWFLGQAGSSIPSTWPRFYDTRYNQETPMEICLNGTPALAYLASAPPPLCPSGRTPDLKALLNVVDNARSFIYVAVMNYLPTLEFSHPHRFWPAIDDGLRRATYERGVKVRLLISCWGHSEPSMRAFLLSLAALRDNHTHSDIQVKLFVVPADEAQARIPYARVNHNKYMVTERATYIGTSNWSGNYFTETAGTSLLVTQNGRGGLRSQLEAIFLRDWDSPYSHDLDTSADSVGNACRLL
Sequence of UniProt Q9NR12 (Q9NR12 whole entry, looked up): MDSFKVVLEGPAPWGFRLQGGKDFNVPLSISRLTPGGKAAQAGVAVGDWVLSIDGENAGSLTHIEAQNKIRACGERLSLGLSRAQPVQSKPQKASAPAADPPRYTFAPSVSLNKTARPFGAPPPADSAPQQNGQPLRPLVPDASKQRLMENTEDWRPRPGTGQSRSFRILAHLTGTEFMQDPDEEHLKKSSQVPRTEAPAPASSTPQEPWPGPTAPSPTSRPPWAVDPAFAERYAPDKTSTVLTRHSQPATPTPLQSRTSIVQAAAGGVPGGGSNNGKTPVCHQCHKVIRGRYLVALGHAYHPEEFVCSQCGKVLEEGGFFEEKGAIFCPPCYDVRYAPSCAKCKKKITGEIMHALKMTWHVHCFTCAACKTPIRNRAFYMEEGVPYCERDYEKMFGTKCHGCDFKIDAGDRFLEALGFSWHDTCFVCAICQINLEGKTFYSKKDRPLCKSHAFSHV
Sequence of UniProt Q9H5K3 (Q9H5K3 whole entry, looked up): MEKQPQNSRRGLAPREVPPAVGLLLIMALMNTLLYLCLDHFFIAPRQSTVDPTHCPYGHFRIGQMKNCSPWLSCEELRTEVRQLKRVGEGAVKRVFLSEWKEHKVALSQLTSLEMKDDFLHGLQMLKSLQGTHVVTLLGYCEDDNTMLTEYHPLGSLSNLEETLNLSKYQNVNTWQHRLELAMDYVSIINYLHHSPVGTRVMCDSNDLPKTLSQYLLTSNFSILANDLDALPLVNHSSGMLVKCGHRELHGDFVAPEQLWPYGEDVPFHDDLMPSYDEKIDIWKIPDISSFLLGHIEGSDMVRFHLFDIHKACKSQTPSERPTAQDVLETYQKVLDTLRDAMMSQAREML
Sequence of UniProt O00408 (O00408 whole entry, looked up): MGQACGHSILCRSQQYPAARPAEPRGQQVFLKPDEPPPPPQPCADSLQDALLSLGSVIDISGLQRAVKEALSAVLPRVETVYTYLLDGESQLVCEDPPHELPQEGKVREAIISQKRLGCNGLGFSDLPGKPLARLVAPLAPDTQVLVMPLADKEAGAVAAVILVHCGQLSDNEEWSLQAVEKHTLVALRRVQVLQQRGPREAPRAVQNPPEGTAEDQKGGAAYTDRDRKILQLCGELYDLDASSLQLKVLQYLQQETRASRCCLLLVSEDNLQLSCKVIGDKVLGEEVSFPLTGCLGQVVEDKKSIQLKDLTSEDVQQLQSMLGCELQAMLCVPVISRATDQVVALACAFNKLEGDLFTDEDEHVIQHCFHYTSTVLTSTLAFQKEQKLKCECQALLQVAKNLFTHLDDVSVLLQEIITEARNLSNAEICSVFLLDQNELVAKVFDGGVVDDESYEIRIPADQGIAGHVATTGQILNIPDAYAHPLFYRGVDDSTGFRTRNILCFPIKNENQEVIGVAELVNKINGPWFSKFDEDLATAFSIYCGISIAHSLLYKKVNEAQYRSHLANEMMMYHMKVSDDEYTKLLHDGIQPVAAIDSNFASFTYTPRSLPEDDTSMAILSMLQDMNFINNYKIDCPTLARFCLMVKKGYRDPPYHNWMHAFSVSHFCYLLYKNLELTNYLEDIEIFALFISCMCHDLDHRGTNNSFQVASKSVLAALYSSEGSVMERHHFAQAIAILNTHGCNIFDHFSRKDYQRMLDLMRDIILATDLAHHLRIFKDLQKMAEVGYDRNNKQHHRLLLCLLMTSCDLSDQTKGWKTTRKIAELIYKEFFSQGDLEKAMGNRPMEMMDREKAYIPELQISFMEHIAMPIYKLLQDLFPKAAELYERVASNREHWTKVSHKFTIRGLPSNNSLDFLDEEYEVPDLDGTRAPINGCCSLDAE
Sequence of UniProt Q9NP80 (Q9NP80 whole entry, looked up): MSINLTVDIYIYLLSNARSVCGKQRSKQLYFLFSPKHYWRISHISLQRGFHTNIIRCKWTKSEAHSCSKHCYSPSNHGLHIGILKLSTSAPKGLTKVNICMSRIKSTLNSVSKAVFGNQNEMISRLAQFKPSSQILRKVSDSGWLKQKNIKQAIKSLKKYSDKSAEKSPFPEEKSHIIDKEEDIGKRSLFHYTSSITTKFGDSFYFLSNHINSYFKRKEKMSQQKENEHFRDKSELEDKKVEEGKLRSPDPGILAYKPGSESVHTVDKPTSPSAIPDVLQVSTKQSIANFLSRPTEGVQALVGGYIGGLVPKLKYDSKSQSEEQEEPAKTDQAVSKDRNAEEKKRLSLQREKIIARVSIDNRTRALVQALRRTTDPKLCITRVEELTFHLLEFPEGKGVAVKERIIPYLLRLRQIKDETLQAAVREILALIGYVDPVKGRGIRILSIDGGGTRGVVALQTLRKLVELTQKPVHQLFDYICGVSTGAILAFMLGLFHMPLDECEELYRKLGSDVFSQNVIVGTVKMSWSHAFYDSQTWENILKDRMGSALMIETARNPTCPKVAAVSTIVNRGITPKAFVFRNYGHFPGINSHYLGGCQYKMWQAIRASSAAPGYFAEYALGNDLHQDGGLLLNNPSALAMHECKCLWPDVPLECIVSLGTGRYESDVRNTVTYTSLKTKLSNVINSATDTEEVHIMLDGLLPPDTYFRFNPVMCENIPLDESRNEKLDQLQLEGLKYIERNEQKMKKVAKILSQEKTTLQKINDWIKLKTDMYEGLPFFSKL
Sequence of UniProt Q9UG56 (Q9UG56 whole entry, looked up): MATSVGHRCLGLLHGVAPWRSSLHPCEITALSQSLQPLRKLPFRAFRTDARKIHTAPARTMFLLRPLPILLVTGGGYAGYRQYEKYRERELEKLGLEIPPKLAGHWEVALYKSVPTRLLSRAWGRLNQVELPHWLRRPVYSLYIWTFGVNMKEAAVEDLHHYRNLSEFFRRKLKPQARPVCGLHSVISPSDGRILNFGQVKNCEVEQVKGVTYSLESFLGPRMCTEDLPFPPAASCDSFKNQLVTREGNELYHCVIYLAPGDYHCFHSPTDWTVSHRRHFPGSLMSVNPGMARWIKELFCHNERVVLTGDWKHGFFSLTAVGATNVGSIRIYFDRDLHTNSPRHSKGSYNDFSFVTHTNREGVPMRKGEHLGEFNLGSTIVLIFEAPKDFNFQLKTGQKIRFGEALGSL
Sequence of UniProt Q15121 (Q15121 whole entry, looked up): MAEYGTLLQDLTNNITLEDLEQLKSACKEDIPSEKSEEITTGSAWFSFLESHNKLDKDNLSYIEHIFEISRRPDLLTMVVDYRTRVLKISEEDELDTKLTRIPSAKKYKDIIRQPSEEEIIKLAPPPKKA
Sequence of UniProt P35998 (P35998 whole entry, looked up): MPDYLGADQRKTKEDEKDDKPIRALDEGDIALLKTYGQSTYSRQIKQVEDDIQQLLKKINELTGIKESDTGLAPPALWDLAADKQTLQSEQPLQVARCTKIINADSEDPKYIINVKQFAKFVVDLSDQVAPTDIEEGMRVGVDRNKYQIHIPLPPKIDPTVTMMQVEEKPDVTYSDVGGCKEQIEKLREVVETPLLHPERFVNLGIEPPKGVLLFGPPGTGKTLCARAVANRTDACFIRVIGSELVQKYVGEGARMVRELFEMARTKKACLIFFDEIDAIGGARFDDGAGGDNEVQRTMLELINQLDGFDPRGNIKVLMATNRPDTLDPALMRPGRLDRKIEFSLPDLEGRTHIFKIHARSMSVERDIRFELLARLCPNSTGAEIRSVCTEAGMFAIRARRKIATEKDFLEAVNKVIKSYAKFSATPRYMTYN
Sequence of UniProt P35227 (P35227 whole entry, looked up): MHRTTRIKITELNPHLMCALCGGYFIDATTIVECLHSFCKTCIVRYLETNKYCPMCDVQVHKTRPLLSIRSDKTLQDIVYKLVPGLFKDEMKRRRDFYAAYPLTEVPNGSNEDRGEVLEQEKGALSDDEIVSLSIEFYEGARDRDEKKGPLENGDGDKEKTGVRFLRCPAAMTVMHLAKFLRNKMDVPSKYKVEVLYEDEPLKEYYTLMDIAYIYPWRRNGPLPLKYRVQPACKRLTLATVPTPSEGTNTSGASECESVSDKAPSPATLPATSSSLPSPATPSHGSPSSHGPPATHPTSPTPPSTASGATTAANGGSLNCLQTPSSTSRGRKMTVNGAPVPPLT

Target	log2 fold change (erlotinib)	log2 fold change [1]	log2 fold change [2]	log2 fold change [3]	log2 fold change [4]	log2 fold change [5]	log2 fold change [6]	log2 fold change [7]	log2 fold change [8]	log2 fold change [9]
PTRH2 (UniProt Q9Y3E5)	0.015	0.048	0.125	-0.002	0.049	-0.004	0.169	-0.022	-0.038	0.007
POLD3 (UniProt Q15054)	0.083	0.131	0.048	-0.031	0.048	0.038	0.027	-0.07	-0.016	-0.099
PLD3 (UniProt Q8IV08)	-0.012	0.029	0.054	0.023	0.04	0.024	-0.061	0.006	0.001	0.048
PNPLA8 (UniProt Q9NP80)	0.101	0.031	0.014	-0.029	0.008	0	0.089	0.022	0.018	0.037
PNPLA2 (UniProt Q96AD5)	0.017	0.052	0.007	-0.021	0.045	0.063	-0.015	-0.027	0.101	-0.034
POMK (UniProt Q9H5K3)	-0.091	-0.007	0.019	0.005	-0.01	0.071	0.005	-0.019	0.006	0.005
PDPK1 (UniProt O15530)	0.02	0.083	0.026	0.064	0.068	-0.029	0.045	0.007	0.087	0.028
PARL (UniProt Q9H300)	-0.019	0.015	0.011	-0.011	0.016	0.044	0.026	-0.012	0.015	0.017
PIGT (UniProt Q969N2)	-0.045	0.037	0.002	0.034	0.009	-0.001	0.011	0.018	-0.006	-0.003
PRUNE1 (UniProt Q86TP1)	0.002	0.063	0.062	0.03	-0.034	-0.016	0.051	0.045	-0.079	-0.005
PEA15 isoform 2 (UniProt Q15121)	0.001	0.042	0.056	0.026	-0.014	0.055	-0.006	0.072	0.016	-0.064
PCLAF (UniProt Q15004)	0.073	-0.017	-0.066	0.016	-0.039	0.033	-0.105	-0.13	-0.036	0.032
PIP4K2C (UniProt Q8TBX8)	0.482	-0.063	0.023	-0.129	0.059	0.575	0.139	0.21	0.493	-0.025
PEX13 (UniProt Q92968)	0.026	0.03	0.026	0.009	0.048	0.073	-0.01	0.005	0.038	0.036
PHKA2 (UniProt P46019)	-0.077	0.029	0.041	-0.008	-0.011	0.041	-0.028	-0.026	0.004	0.004
PIGH (UniProt Q14442)	-0.036	0.068	0.049	0.027	0.042	-0.03	-0.065	-0.054	-0.005	0.009
PDSS2 (UniProt Q86YH6)	0.029	-0.011	-0.04	0.012	0.053	-0.025	0.026	-0.006	0.061	0.073
POLR2B (UniProt P30876)	-0.008	-0.014	-0.025	0.024	-0.006	0.047	0.045	0.009	0.068	-0.063
PDLIM7 (UniProt Q9NR12)	0.013	0.039	0.1	-0.037	-0.01	0.002	0.073	0.016	-0.01	0.133
PDE2A (UniProt O00408)	-0.055	-0.521 (active)	-0.011	-0.034	0.161	-0.099	0.137	0.113	-0.077	0.184
PDCD6 (UniProt O75340)	-0.006	0.038	0.066	0.004	0.034	0.02	-0.061	0.029	0.024	-0.048
PSMD12 (UniProt O00232)	-0.064	0	-0.017	-0.003	-0.023	-0.016	0.009	0.066	-0.042	-0.049
PRIM2 (UniProt P49643)	0.004	0.038	0.018	0.015	0.061	0.009	0.035	0.035	-0.023	-0.071
PSMC2 (UniProt P35998)	-0.05	-0.054	-0.057	0.008	-0.001	-0.03	0.019	0.02	-0.007	-0.031
PISD (UniProt Q9UG56)	-0.021	-0.055	0.026	0.089	0.034	0.023	0.02	0.058	0.009	-0.004
PCGF2 (UniProt P35227)	0.11	0.037	0.001	-0.013	0.177	-0.023	0.053	-0.002	-0.057	-0.061
POLR2I (UniProt P36954)	-0.058	-0.107	0.108	0.068	-0.073	-0.117	0.079	-0.043	-0.092	0
PCTP (UniProt Q9UKL6)	0.035	-0.04	0.065	0.046	0.057	0.076	0.012	0.002	0.049	-0.035
